From PubChem BioAssay (EPA / NIEHS)
Records with an inconclusive call do not appear. Calls of active or inactive are those of the source. How the source made its calls, unless noted: active means hit-call score of the fitted dose curve at least 0.9, where 1 is the maximum; inactive means score below 0.9.

Columns and labels:
SERPINA7 (gene 6906) = assay: CCTE_GLTED_hTBG: CCTE's human Thyroxine-binding Globulin (TBG) Inhibition Assay, Great Lakes Toxicology and Ecology Division (GLTED) Lab (AID 2284343; active means hit-call score of the fitted dose curve at least 0.9, where 1 is the maximum;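 further: active chemicals lower fluorescence versus DMSO baseline by displacing probe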)
Summary of the method: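 Fluorescence (ex 380/em 475) reports ANSA displaced from human TBG after a 2 h incubation with test chemical, without cells. Loss of signal indicates displacement, with DMSO serving as baseline.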

[1] = CCTE_Padilla_ZF_Score.Craniofacial: CCTE's 144 Hour Post-fertilization zebrafish Assay Score for Craniofacial Malformation, Padilla Lab (AID 2284405)
Summary of the method: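 Craniofacial defects were scored at 6 dpf by two blinded observers using stereomicroscopy. Exposure of wild-type embryos began at 6–8 hpf in sealed wells of 10% Hanks' solution at 26C, with chemical removed by rinsing at 5 dpf.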

[2] = CCTE_Padilla_ZF_Score.Edema: CCTE's 144 Hour Post-fertilization zebrafish Assay Score for Edema Malformation, Padilla Lab (AID 2284406)
Summary of the method: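 Edema scored at 6 dpf by two blinded observers under a stereo microscope, in single outbred wild-type larvae exposed from 6-8 hpf in sealed wells (Hanks', 26C, 14:10 h light) and chemical-free after a 5 dpf rinse.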

[3] = CCTE_Padilla_ZF_Score.Spine: CCTE's 144 Hour Post-fertilization zebrafish Assay Score for Spine Malformation, Padilla Lab (AID 2284407)
Summary of the method: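 Spine malformation scored at 6 dpf by two independent blinded observers under stereomicroscope, after static sealed exposure from 6–8 hpf at 26C in Hanks' solution with rinse on 5 dpf. Positive-direction fit against DMSO control.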

[4] = CCTE_Padilla_ZF_Score.Swim_bladder: CCTE's 144 Hour Post-fertilization zebrafish Assay Score for Swim Bladder Malformation, Padilla Lab (AID 2284408)
Summary of the method: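 Swim bladder inflation scored at 6 dpf by two blinded observers under a stereo microscope. Exposure ran from 6–8 hpf in sealed wells of 10% Hanks' at 26C, with rinsing at 5 dpf; DMSO served as baseline.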

[5] = CCTE_Padilla_ZF_Score.Position: CCTE's 144 Hour Post-fertilization zebrafish Assay Score for Position, Padilla Lab (AID 2284409)
Summary of the method: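 Wild-type zebrafish embryos (with chorions) exposed singly from 6–8 hpf in sealed wells of Hanks' solution at 26C, rinsed at 5 dpf. At 6 dpf, blinded assessors scored abnormal water-column position by brightfield stereomicroscopy, relative to DMSO.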

[6] = CCTE_Padilla_ZF_Score.Living: CCTE's 144 Hour Post-fertilization zebrafish Assay Score for Viability, Padilla Lab (AID 2284410);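 further: larval death at 6 dpf judged by absent heartbeat or coagulation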
Summary of the method: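 Mortality at 6 dpf, judged as absent heartbeat or coagulation by two blinded observers, after sealed static exposure beginning at 6–8 hpf at 26C. Larvae were rinsed free of chemical at 5 dpf, and activity was fitted relative to DMSO.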

[7] = CCTE_Padilla_ZF_Score.Tail: CCTE's 144 Hour Post-fertilization zebrafish Assay Score for Tail Malformation, Padilla Lab (AID 2284414)
Summary of the method: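 Tail malformations were scored at 6 dpf by two blinded assessors under a stereo microscope. Chorionated embryos had been exposed from 6-8 hpf in sealed wells of 10% Hanks' at 26 C, then rinsed free of chemical at 5 dpf.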

[8] = test system: SRY-box transcription factor 2 (SOX2) Protein Expression, Deisenroth Lab, SOX2 (gene 6657); assay: CCTE_Deisenroth_DEVTOX-GLR_legacy_Sox2: (Legacy) CCTE's DevTox GLR-Endo Assay Evaluation of SRY-box transcription factor 2 (SOX2) Protein Expression, Deisenroth Lab (AID 2284346)
Summary of the method: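 Two exposures, 24 h apart, during 48 h defined-media differentiation of seeded RUES2-GLR cells; nuclei-stained cells imaged. Sox2 positivity called at 5x BMAD above endoderm control median, DMSO median subtracted.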

[9] = test system: SRY-box transcription factor 17 (SOX17) Protein Expression, Deisenroth Lab, SOX17 (gene 64321); assay: CCTE_Deisenroth_DEVTOX-GLR_Endo_SOX17: CCTE's DevTox GLR-Endo Assay Evaluation of SRY-box transcription factor 17 (SOX17) Protein Expression, Deisenroth Lab (AID 2284413)
Summary of the method: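 Fluorescent microscopy of a SOX17 reporter in RUES2-GLR pluripotent cells scored endoderm differentiation after 48 h and two 24-h-spaced exposures. Values are percent change in SOX17+ population against 0.2% DMSO, n=4 experimental replicates.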

[10] = test system: SRY-box transcription factor 2 (SOX2) Protein Expression, Deisenroth Lab, SOX2 (gene 6657); assay: CCTE_Deisenroth_DEVTOX-GLR_Endo_SOX2: CCTE's DevTox GLR-Endo Assay Evaluation of SRY-box transcription factor 2 (SOX2) Protein Expression, Deisenroth Lab (AID 2284412; active means hit-call score of the fitted dose curve at least 0.9, where 1 is the maximum)
Summary of the method: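 Endpoint is percent SOX2-positive cells (SOX2+ count/total cells) minus 0.2% DMSO control, from high-content imaging of fixed, nuclear-stained RUES2-GLR cells. Dosing twice at 24 h intervals over 48 h differentiation, 1 nM–200 uM in 10 points.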

[11] = Tanguay_ZF_120hpf_MO24: Oregon State University Tanguay Lab 24 Hour Post-fertilization zebrafish Assay for Mortality (AID 2284389)
Summary of the method: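 Embryo death at 24 hpf was recorded as present or absent in Tropical 5D zebrafish, dechorionated at 4 hpf and dosed statically from 6 hpf (28C, 0.64% DMSO); 5 uM trimethyltin chloride served as positive control.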

[12] = Tanguay_ZF_120hpf_DP24: Oregon State University Tanguay Lab 24 Hour Post-fertilization zebrafish Assay for Delayed Development (AID 2284390)
Summary of the method: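 Scored at 24 hpf as a binary present/absent call of delayed development by brightfield, with dead embryos not assessed. Embryos (5D wild type, chorion removed with pronase at 4 hpf) dosed statically from 6 hpf at 28 C in 0.64% DMSO.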

[13] = Tanguay_ZF_120hpf_CRAN: Oregon State University Tanguay Lab 120 Hour Post-fertilization zebrafish Assay for Craniofacial Malformation (AID 2284397)
Summary of the method: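 Scoring of craniofacial malformation as a binary endpoint was done at 120 hpf by brightfield microscopy and was not done in dead embryos. Exposure was static, starting at 6 hpf, in dechorionated wild-type embryos held singly at 28C with 0.64% DMSO final.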

[14] = Tanguay_ZF_120hpf_AXIS: Oregon State University Tanguay Lab 120 Hour Post-fertilization zebrafish Assay for Axial Malformation (AID 2284398)
Summary of the method: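 Scoring was binary (present or absent) for body-axis defects, judged by brightfield imaging at 120 hpf in surviving larvae. Exposure was static at 28C from 6 hpf in chorion-free 5D wild-type embryos, with 0.64% DMSO vehicle.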

[15] = Tanguay_ZF_120hpf_MORT: Oregon State University Tanguay Lab 120 Hour Post-fertilization zebrafish Assay for Mortality (AID 2284399)
Summary of the method: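 Mortality, recorded present/absent via brightfield imaging at 24 and 120 hpf, in 5D zebrafish embryos exposed statically from 6 hpf after pronase chorion removal. Exposure at 28C, 0.64% DMSO vehicle, DMSO baseline.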

[16] = Tanguay_ZF_120hpf_EDEM: Oregon State University Tanguay Lab 120 Hour Post-fertilization zebrafish Assay for Edema Malformation (AID 2284400)
Summary of the method: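 Edema recorded as a binary endpoint under brightfield at 120 hpf, excluding embryos that died. Exposure was static, sealed, 28C, from 6 hpf in dechorionated wild-type larvae, final DMSO 0.64%, DMSO as baseline.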

[17] = Tanguay_ZF_120hpf_BRN: Oregon State University Tanguay Lab 120 Hour Post-fertilization zebrafish Assay for Brain Region Malformation (AID 2284402)
Summary of the method: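 Binary brightfield scoring of brain malformation at 120 hpf in 5D wild-type larvae, chorion removed with pronase at 4 hpf. Static exposure began at 6 hpf, 28C, sealed plates, DMSO 0.64% (vol/vol) as vehicle baseline.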

[18] = Tanguay_ZF_120hpf_TCHR: Oregon State University Tanguay Lab 120 Hour Post-fertilization zebrafish Assay for Touch Responsive (AID 2284403)
Summary of the method: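 Binary touch-response calls are made at 120 hpf in 5D wild-type zebrafish larvae. These larvae were dechorionated with pronase and exposed singly from 6 hpf in sealed, dark plates at 28 °C with 0.64% DMSO final; dead embryos are excluded.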

[19] = Tanguay_ZF_120hpf_ANY: Oregon State University Tanguay Lab 120 Hour Post-fertilization zebrafish Assay for Any Mortality and Malformation (AID 2284404)
Summary of the method: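 Dechorionated Tropical 5D wild-type embryos, one per well from 6 hpf, static exposure in sealed, dark plates at 28C until 120 hpf, 0.64% DMSO final. Brightfield scoring of mortality and malformations as binary presence/absence, pooling 13 morphology endpoints.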

Measured: AC50

O=C(c1ccccc1)c1ccccc1
active: SERPINA7 (gene 6906) 40.2 µM

O=CC(F)(F)C(F)(F)C(F)(F)F
inactive: [1] | [2] | [3] | [4] | [5] | [6] | [7]

FC(F)(F)C1(F)C(F)(F)C(F)(F)C(F)(F)C1(F)F
inactive: [1] | [2] | [3] | [4] | [5] | [6] | [7]

CC(=O)Nc1ccc(O)cc1
inactive: [8] | [9]

COc1cc([N+](=O)[O-])ccc1N
active: SERPINA7 (gene 6906) 37 µM

Cc1[nH]nc2c1N=C(c1ccccc1Cl)c1cc([N+](=O)[O-])ccc1N2
active: SERPINA7 (gene 6906) 0.482 µM

CN(C)CCOC(c1ccccc1)c1ccccc1
active: [8] 100 µM | [10] 2.01 µM | [9] 54.7 µM

O=C(O)C(F)(F)OC(F)(F)C(F)(F)OC(F)(F)C(F)(F)OC(F)(F)C(F)(F)C(F)(F)C(F)(F)F
active: SERPINA7 (gene 6906) 20.8 µM | [15] 51.1 µM | [19] 34.4 µM | [2] 3.21 µM | [4] 3.2 µM | [5] 8.31 µM | [6] 8.88 µM
not listed: [8] | [9] | [10]
inactive: all other assays above

C=CC(F)(F)C(F)(F)C(F)(F)C(F)(F)F
inactive: [1] | [2] | [3] | [4] | [5] | [6] | [7]

O=C1OC(=O)C(F)(F)C1(F)F
inactive: [1] | [2] | [3] | [4] | [5] | [6] | [7]

OCC(F)(F)C(F)(F)C(F)(F)C(F)(F)C(F)(F)C(F)(F)C(F)(F)C(F)(F)C(F)(F)C(F)(F)C(F)(F)F
not listed: SERPINA7 (gene 6906) | [8] | [9] | [10]
inactive: all other assays above

CCCCc1ccc2ccccc2c1S(=O)(=O)O
active: SERPINA7 (gene 6906) 22 µM

O=C(O)CCC(F)(F)C(F)(F)C(F)(F)C(F)(F)C(F)(F)F
active: [2] 10.7 µM | [4] 10.9 µM | [5] 10.7 µM | [6] 28.3 µM
not listed: SERPINA7 (gene 6906) | [8] | [9] | [10]
inactive: all other assays above

CN(CCO)S(=O)(=O)C(F)(F)C(F)(F)C(F)(F)C(F)(F)C(F)(F)C(F)(F)C(F)(F)C(F)(F)F
active: [13] 29.5 µM | [14] 29.6 µM | [16] 29.6 µM | [18] 29.6 µM | [19] 28.9 µM | [6] 10.7 µM
not listed: SERPINA7 (gene 6906) | [8] | [9] | [10]
inactive: all other assays above

FC(F)=C(F)C(F)(F)C(F)(F)C(F)(F)C(F)F
inactive: [1] | [2] | [3] | [4] | [5] | [6] | [7]

CCCCCCCCCC=CCC1CC(=O)OC1=O (centres undefined)
active: SERPINA7 (gene 6906) 60.7 µM

O=C(CC(=O)C(F)(F)C(F)(F)C(F)(F)F)c1cccs1
active: SERPINA7 (gene 6906) 14.1 µM | [16] 65.8 µM | [19] 67.7 µM | [4] 2.41 µM | [6] 7.34 µM
not listed: [8] | [9] | [10]
inactive: all other assays above

FCOC(C(F)(F)F)C(F)(F)F
inactive: [1] | [2] | [3] | [4] | [5] | [6] | [7]
